Potency data for 97 molecules are collected here from PubChem BioAssay AID588382 (National Center for Advancing Translational Sciences (NCATS), 2011).

Screen size: about 1,300 compounds; about 150 (12%) were called active. A call without a number means that no potency is given here. Not shown: some 30% with an inconclusive outcome. Calls follow the shape of the dose curve; as a rule, active = well fitted cell-killing curve with a large enough effect; inconclusive = small, poorly fitted or top-dose-only effect, or effect the other way; inactive = flat fitted curve, though single readings scatter. Many of the other results were omitted from the sample, so actives are more common in it than they were.
Potency is read from the fitted curve at half-maximal effect.

A short description of this assay: qHTS of small molecules that selectively kill Giardia lamblia: Hit Validation in HepG2 cytotox.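 Also: compound exposure lasted overnight at 37 deg C; nearly all actives have a fitted effect of over 55% in size.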 To be noted: cell viability; Potency: HepG2 cytotoxicity; series mostly up to 38.3 µM. The procedure, abridged: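 Counterscreen cytotoxicity: ATPLite luminescence (15 min, room temperature) measured in HepG2 cells exposed overnight at 37 deg C to pin-transferred compound (23 nL) after overnight pre-incubation.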
For `CC(NC(=O)c1ccc(N(C)C)c([N+](=O)[O-])c1)c1ccc(-n2ccnc2)cc1` (configuration not stated), the Potency entry was “inactive”.

In the case of `Cc1cc(C(=O)N/N=C/c2ccc(O)c([N+](=O)[O-])c2)n[nH]1`, the Potency result is “inactive”.

For the molecule `CC1CCCN(C(=O)c2ccc([N+](=O)[O-])o2)C1` (configuration not stated), the Potency entry was “inactive”.

As to `C[C@@H]1CN([C@H](C)CO)C(=O)c2cc(NC(=O)Nc3ccc4c(c3)OCO4)ccc2O[C@H]1CN(C)Cc1ccncc1`, the Potency entry is “inactive”.

Regarding `CC(=O)NC(Cc1ccc(F)cc1)C(=O)NC1CCN(c2ncccc2[N+](=O)[O-])CC1` (configuration not stated), the Potency result is “inactive”.

For `CC(=O)c1ccc(NC(=O)COC(=O)c2ccccc2N=Nc2ccc(N(C)C)cc2)cc1`, the Potency result was “inactive”.

With `O=C(Nc1ccc(N2CCCCC2)cc1)c1ccc([N+](=O)[O-])o1`, the Potency was 13.1 µM (active).

Consider `COCCNC(=O)/C(C#N)=C/c1ccc(O)c([N+](=O)[O-])c1`, for which the Potency result was “inactive”.

With `CN(C)C(=O)c1cc([N+](=O)[O-])cc([N+](=O)[O-])c1N(C)C`, the Potency entry is “inactive”.

`COc1ccccc1C1C([N+](=O)[O-])=CC([N+](=O)[O-])=CN1C` (configuration not stated): the Potency entry is “inactive”.

Regarding `CCc1cccc(N=c2c([N+](=O)[O-])nn(-c3ccc4c(c3)OCCO4)n2O)c1`, the Potency entry was “inactive”.

Consider `CCOC(=O)CN1C(=O)S/C(=C/c2cccc([N+](=O)[O-])c2O)C1=O`, for which the Potency entry is “inactive”.

Take `O=C(NCC1CCCO1)c1ccc([N+](=O)[O-])o1` (configuration not stated): the Potency result was “inactive”.

Turning to `COc1cc(/C=C2\SC(=O)N(Cc3ccc(Cl)cc3)C2=O)cc([N+](=O)[O-])c1O`, the Potency entry was “inactive”.

As to `COc1cccc(NC(=O)COc2cccnc2[N+](=O)[O-])c1`, the Potency result is “inactive”.

Turning to `Cc1ccc(C(=O)Nc2ncc([N+](=O)[O-])s2)cc1`, the Potency was 6.56 µM (active).

For `COC(=O)[C@@]1(Cc2ccc(OC)cc2)[C@H]2c3cc(C(=O)N4CCCC4)n(CCn4cc([N+](=O)[O-])nc4C)c3C[C@H]2CN1C(=O)c1ccccc1`, the Potency result is “inactive”.

With `CN(C)/[N+]([O-])=N/Oc1ccc([N+](=O)[O-])cn1`, the Potency result is “inactive”.

Take `Cc1ccc2nc(N/N=C\c3ccc([N+](=O)[O-])o3)nc(-c3ccccc3)c2c1`: the Potency result was “inactive”.

As to `Cc1ncc([N+](=O)[O-])n1CCOC(=O)c1ccccc1`, the Potency result is “inactive”.

In the case of `O=C1c2ccc3c4c(ccc(c24)C(=O)N1CCCCO)C(=O)N(CCCCO)C3=O`, the Potency is 4.14 µM (active).

Turning to `O=C(Nc1nnc(SCC(=O)N2CCOCC2)s1)c1ccccc1Cl`, the Potency was 2.07 µM (active).

Consider `COc1ccc(-n2nc([N+](=O)[O-])c(=NCCc3ccc(Cl)cc3)n2O)cc1`, for which the Potency entry was “inactive”.

On to `O=[N+]([O-])c1ccc(Nc2ccccc2)c2nonc12`, for which the Potency result is “inactive”.

As to `S=C(NCCc1ccccc1)N/N=C/c1cccs1`, the Potency result is “inactive”.

Take `O=C(Cc1ccccc1)Nc1nnc(-c2cccs2)s1`: the Potency result was “inactive”.

For `Cc1cnc([N+](=O)[O-])n1CCOC(=O)NC(=O)c1ccccc1`, the Potency entry is “inactive”.

As to `O=C1NCCN1c1ncc([N+](=O)[O-])s1`, the Potency entry is “inactive”.

For `COC(=O)c1ccccc1NC(=O)N1c2ccccc2Sc2ccccc21`, the Potency entry was “inactive”.

On to `O=C(Cc1ccc([N+](=O)[O-])cc1)N/N=C/c1ccc([N+](=O)[O-])o1`, for which the Potency was 5.21 µM (active).

For `COc1ccc(-n2nc([N+](=O)[O-])c(=NCc3ccc4c(c3)OCO4)n2O)cc1`, the Potency entry is “inactive”.

`COc1cc2c(cc1OC)-c1c(OC)c(OC)cc3ccnc(c13)C2=O`: the Potency result was “inactive”.

For `O=C(NCc1ccco1)NC(=O)c1csc([N+](=O)[O-])c1`, the Potency entry is “inactive”.

Consider `CCOC(=O)C1=C(C)N=c2s/c(=C/c3cccc([N+](=O)[O-])c3O)c(=O)n2C1c1ccc(OC)cc1OC` (configuration not stated), for which the Potency result was “inactive”.

Take `CCOC(=O)Cc1csc(SCC(=O)NC2CCCCC2)n1`: the Potency entry was “inactive”.

Take `COc1ccc(C(=O)c2c(C)oc3cc([N+](=O)[O-])c(O)c([N+](=O)[O-])c23)cc1`: the Potency result is “inactive”.

Turning to `COc1ccccc1NC(=O)COc1cccnc1[N+](=O)[O-]`, the Potency result was “inactive”.

In the case of `O=C(Nc1nnc(C2=COCCO2)o1)c1cccc(F)c1`, the Potency entry was “inactive”.

With `COc1ccc(C(CNC(=O)c2oc3cc(Br)ccc3c2C)N2CCCCC2)cc1` (configuration not stated), the Potency result was “inactive”.

On to `Cc1ccc(OCC(=O)Nc2nc(C)c(Cl)cc2Cl)c([N+](=O)[O-])n1`, for which the Potency result is “inactive”.

As to `Cn1nc(N)c2c(-c3ccccc3)c(C#N)c(N)nc21`, the Potency result was “inactive”.

`CCS(=O)(=O)CCn1c([N+](=O)[O-])cnc1C`: the Potency result was “inactive”.

Turning to `Cc1oc2c(c1C(=O)N1CCOCC1)C(=O)c1ccccc1C2=O`, the Potency is 4.65 µM (active).

Consider `CCc1cc(=O)oc2cc(C)cc(OCC(=O)NC3CCN(Cc4ccccc4)CC3)c12`, for which the Potency result was “inactive”.

`O=[N+]([O-])c1nn(-c2ccc3c(c2)OCCO3)n(O)c1=Nc1ccc(Cl)cc1`: the Potency result is “inactive”.

As for `CCOC(=O)N/N=C\c1ccc([N+](=O)[O-])s1`, the Potency entry is “inactive”.

On to `CC(=O)NC(Cc1ccccc1F)C(=O)NC1CCN(c2ncccc2[N+](=O)[O-])CC1` (configuration not stated), for which the Potency entry is “inactive”.

`O=C(COc1cccnc1[N+](=O)[O-])NCc1ccc(F)cc1`: the Potency entry was “inactive”.

Take `COc1cc(/C=C2\SC(=O)N(Cc3ccc(F)cc3)C2=O)cc([N+](=O)[O-])c1O`: the Potency entry is “inactive”.

`Cc1ccc(C2=NCCn3c2c2ccc([N+](=O)[O-])cc2[n+]3[O-])cc1`: the Potency entry is “inactive”.

On to `COCCCn1[nH]c2c3c(ccc2c1=O)C(=O)c1ccccc1C3=O`, for which the Potency result is “inactive”.

As to `CN1CCN(c2ccc(NC(=O)c3ccc([N+](=O)[O-])o3)cc2Cl)CC1`, the Potency was 3.69 µM (active).

As for `Cc1nn(-c2nc3ccccc3[nH]2)c(=O)c2ccccc12`, the Potency was 2.07 µM (active).

`O=C(CCCn1cnc([N+](=O)[O-])n1)Nc1cccc(Cl)c1Cl`: the Potency entry was “inactive”.

For the molecule `C[C@H]1CN=C(N(C)C)N1CCC1CCCC1`, the Potency entry is “inactive”.

Regarding `COC(=O)N/N=C/c1ccc([N+](=O)[O-])s1`, the Potency entry is “inactive”.

`O=C(Nc1ncc([N+](=O)[O-])s1)c1cccc([N+](=O)[O-])c1`: the Potency is 3.29 µM (active).

On to `Cc1ccc(S(=O)(=O)N2[C@@H](c3cccc(Cl)c3)C(C(=O)O)=CC[C@H]2c2cccc(C)c2)cc1`, for which the Potency result is “inactive”.

As to `Cc1ccc([C@@H]2CC=C(C(=O)O)CN2S(=O)(=O)c2ccc(C)cc2)cc1`, the Potency result is “inactive”.

As to `O=c1c([N+](=O)[O-])cccn1Cc1ccc(F)cc1Cl`, the Potency result is “inactive”.

As to `N#Cc1c(N2CCN(c3ccc([N+](=O)[O-])cc3)CC2)[n+](=O)c2ccc(Cl)cc2n1[O-]`, the Potency entry was “inactive”.

In the case of `CCOc1cc(C=O)ccc1OCCn1c([N+](=O)[O-])cnc1C`, the Potency result is “inactive”.

`CC(=O)CSc1ccc(-c2nc3ccccc3[nH]2)cn1`: the Potency was 14.7 µM (active).

As for `Cn1nc(-c2cccnc2)nc2c(=O)n(C)c(=O)nc1-2`, the Potency is 3.69 µM (active).

In the case of `COc1ccc(C(=O)NC2CCN(S(=O)(=O)c3ccc(F)cc3)CC2)cc1`, the Potency entry was “inactive”.

Take `Cc1ccc(C2=NCCn3c2c2ccccc2[n+]3[O-])cc1`: the Potency entry is “inactive”.

Take `Cn1nc(-c2ccc(F)cc2)nc2c(=O)n(C)c(=O)nc1-2`: the Potency is 2.61 µM (active).

`CCOC(=O)C1=C(C)N=c2s/c(=C/c3cccc([N+](=O)[O-])c3O)c(=O)n2C1c1cc(OC)c(OC)c(OC)c1` (configuration not stated): the Potency result is “inactive”.

Take `CC(=O)Nc1nc(-c2cc([N+](=O)[O-])cs2)cs1`: the Potency result was “inactive”.

`Cc1cccc(N2CCN(C(=S)Nc3ccc4nc(N5CCN(C)CC5)cc(C)c4c3)CC2C)c1` (configuration not stated): the Potency is 18.5 µM (active).

On to `O=c1c2ccccc2nc(/C=C/c2ccc([N+](=O)[O-])o2)n1CCCO`, for which the Potency is 3.69 µM (active).

As to `COc1ccc(NS(=O)(=O)c2ccc(C)cc2)c([N+](=O)[O-])c1`, the Potency entry is “inactive”.

Regarding `CCN(CC)CCOC(=O)c1ccc(N/C=C(/C#N)c2nc(-c3cc4ccccc4oc3=O)cs2)cc1`, the Potency result is “inactive”.

For the molecule `O=[N+]([O-])c1ccc(-c2ccn[nH]2)o1`, the Potency result is “inactive”.

Take `CC1CCc2c(sc(NC(=O)CCCn3cnc([N+](=O)[O-])n3)c2C(N)=O)C1` (configuration not stated): the Potency result was “inactive”.

Regarding `CCN(CC(=O)NCc1cccs1)C(=O)c1ccc([N+](=O)[O-])o1`, the Potency result was “inactive”.

For `COc1ccccc1NC(=O)C(=O)N/N=C/c1ccc([N+](=O)[O-])s1`, the Potency entry was “inactive”.

In the case of `CN1C(=O)/C(=C/c2ccc(O)c([N+](=O)[O-])c2)N(C)C1=S`, the Potency result was “inactive”.

`N#Cc1c(Nc2ccccc2)[n+]([O-])c2ccc(Cl)cc2[n+]1[O-]`: the Potency was 3.29 µM (active).

Take `CCN(CCCNC(=O)c1nn(C)c2c1CS(=O)(=O)c1ccccc1-2)Cc1ccccc1`: the Potency result was “inactive”.

Turning to `COc1ccc(-c2cn3cc([N+](=O)[O-])ccc3n2)cc1OC`, the Potency result was “inactive”.

As for `CC(C)OC(=O)Nc1ccc2c(c1)N(C(=O)N1CCN(C)CC1)c1ccccc1CC2`, the Potency was 0.521 µM (active).

As for `O=c1c2c(-c3ccccc3)csc2ncn1/N=C/c1ccc(O)c([N+](=O)[O-])c1`, the Potency entry is “inactive”.

Take `O=C(c1ccc([N+](=O)[O-])o1)N1CCc2ccccc2C1`: the Potency entry is “inactive”.

For the molecule `O=[N+]([O-])c1ccccc1S(=O)(=O)Oc1ccccc1/C=N/n1cnnc1`, the Potency result was “inactive”.

In the case of `COc1ccccc1C(=O)NC(=O)OCCn1c(C)cnc1[N+](=O)[O-]`, the Potency result was “inactive”.

Turning to `CC(=O)Nc1ccc(NC(=O)c2c([N+](=O)[O-])cnn2C)cc1`, the Potency result is “inactive”.

For `N=NC(=O)c1ccccc1Nc1c(O)[nH]c2ccccc12`, the Potency was 16.5 µM (active).

On to `NC(=O)c1c(NC(=O)CCCn2cnc([N+](=O)[O-])n2)sc2c1CCCC2`, for which the Potency result is “inactive”.

For the molecule `Cc1c(N=Nc2ccc(O)cc2)c(=O)n(-c2ccccc2)n1C`, the Potency result is “inactive”.

In the case of `Cc1ncc([N+](=O)[O-])n1CCN1C(=O)c2ccccc2C1=O`, the Potency result was “inactive”.

As for `COc1ccc(CNC(=O)COc2cccnc2[N+](=O)[O-])cc1`, the Potency entry is “inactive”.

As to `CCC1CCCCN1C(=O)c1ccc([N+](=O)[O-])o1` (configuration not stated), the Potency entry is “inactive”.

In the case of `O=C1CC(c2ccc(F)cc2)CC2=C1C(c1ccc([N+](=O)[O-])o1)Nc1ccccc1N2` (configuration not stated), the Potency entry is “inactive”.

With `CC(C)(C)C1C/C(=C/c2ccccn2)C(=O)/C(=C/c2ccccn2)C1` (configuration not stated), the Potency is 0.585 µM (active).

On to `NCCCn1c(C(=O)c2ccc(Cl)cc2)c2ccc(C(F)(F)F)cc2[n+]1[O-]`, for which the Potency result is “inactive”.

Turning to `Cc1ccc(OCC(=O)c2cc(C)n(-c3ccccc3)c2C)c([N+](=O)[O-])n1`, the Potency result was “inactive”.
